About 8,000 (2.5%) of roughly 320,000 compounds were called active. The entries come from a sample that favours actives as a whole. Values without a mark were called inactive. No stated cut-off is given here; in the data, active means activation above about 47%; inactive means the rest.
Each compound was assayed against Aryl hydrocarbon receptor (Homo sapiens) (UniProt P35869) (assay: AHR activators, primary screen, cell-based, luminescence, luciferase reporter, human (AID 2796;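 further: 0% = vehicle wells and 100% = reference agonist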)). Settings: AHR-responsive luciferase reporter cells, at 5 µM, stronger effect = higher value.
Aryl hydrocarbon receptor (Homo sapiens), sequence (P35869 whole entry, looked up): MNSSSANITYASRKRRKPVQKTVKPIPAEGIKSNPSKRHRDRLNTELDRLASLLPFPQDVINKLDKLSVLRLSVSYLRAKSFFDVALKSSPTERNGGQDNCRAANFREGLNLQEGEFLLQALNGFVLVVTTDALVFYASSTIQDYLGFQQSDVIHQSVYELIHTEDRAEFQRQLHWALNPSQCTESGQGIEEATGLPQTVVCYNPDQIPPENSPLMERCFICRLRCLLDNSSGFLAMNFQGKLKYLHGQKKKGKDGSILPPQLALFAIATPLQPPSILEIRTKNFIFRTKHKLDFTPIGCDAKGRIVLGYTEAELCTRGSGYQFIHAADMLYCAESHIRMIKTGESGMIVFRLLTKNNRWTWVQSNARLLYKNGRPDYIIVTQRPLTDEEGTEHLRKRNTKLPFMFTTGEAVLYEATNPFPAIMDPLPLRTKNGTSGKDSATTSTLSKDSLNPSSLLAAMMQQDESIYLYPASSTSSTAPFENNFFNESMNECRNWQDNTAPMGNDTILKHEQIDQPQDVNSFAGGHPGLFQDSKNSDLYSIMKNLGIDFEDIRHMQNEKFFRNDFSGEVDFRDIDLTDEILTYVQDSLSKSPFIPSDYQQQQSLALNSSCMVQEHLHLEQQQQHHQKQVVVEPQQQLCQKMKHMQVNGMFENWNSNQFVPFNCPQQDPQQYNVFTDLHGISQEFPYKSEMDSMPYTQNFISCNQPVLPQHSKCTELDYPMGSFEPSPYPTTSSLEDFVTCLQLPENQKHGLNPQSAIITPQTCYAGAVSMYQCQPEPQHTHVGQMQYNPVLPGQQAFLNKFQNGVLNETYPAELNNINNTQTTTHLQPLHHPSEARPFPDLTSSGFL
`CC(C)(C)c1cc(C(=O)N/N=C/c2ccc([N+](=O)[O-])s2)n[nH]1` showed an activation of -8.74%.
`O=C(Nc1ccccc1Cl)N1CCN(c2ccc3nncn3n2)CC1` showed an activation of -1.87%.
Work on `CC12CCC(C(=O)N3CCN(c4ncccn4)CC3)(c3nc4ccccc4nc31)C2(C)C` (stereo unspecified) yielded an activation of 16.9%.
With `O=C(Nc1cnccn1)c1cccnc1` the activation was 0.46%.
For `COC(=O)c1[nH]c2ccccc2c1NC(=O)CN1CCCc2ccccc21`, the activation was 74.4% (active).
For `CC(=O)Nc1ccc(NC(=O)CSc2nnc(COc3ccccc3C)n2CC2CCCO2)cc1` (stereo unspecified), the activation was 1.11%.
For `CCc1ccc(-c2cc(C(=O)NN3CCN(C)CC3)c3ccccc3n2)cc1`, the activation was 30.5%.
Work on `N#C/C(=C(/O)Cc1cccc2ccccc12)c1nc2ccccc2s1` yielded an activation of 9.95%.
`Fc1ccc2[nH]c3c(N4CCSCC4)ncnc3c2c1` was tested, and the activation was 58.6% (active).
For `CC(C)CC1NC(=O)c2cc(Cl)ccc2-n2c1nc1ccccc1c2=O` (stereo unspecified), the activation was 20.2%.
Compound `Cc1ccc(NC(=O)c2cnc(SCC(=O)NCC3CCCO3)n(C)c2=O)cc1` (stereo unspecified) has an activation of 16.3%.
With `CCc1noc(C)c1C(=O)Nc1nc(-c2ccccc2)cs1` the activation was 55.4% (active).
In the case of `CC1CC(C)CN(C(=O)C2CC(=O)N(c3ccc(F)cc3)C2)C1` (stereo unspecified), the activation is reported as -4.43%.
For `CS(=O)(=O)c1ccc2nnn(OCC(=O)Nc3cccc(C#N)c3)c2c1`, the activation was 5.17%.
Compound `O=C(NN=Cc1ccc(N2CCOCC2)cc1)c1cc2ccccc2cc1O` has an activation of 11.3%.
Work on `N#CC1(NC(=O)COc2ccc3oc4ccccc4c3c2)CCCCC1` yielded an activation of 4.73%.
`COc1ccc(CCNC(=O)CCc2cn(C)c3ccccc23)c(OC)c1` was tested, and the activation was 48.4% (active).
In the case of `Cc1cc(C)nc(NC(=O)c2cccc([N+](=O)[O-])c2)c1`, the activation is reported as 40.8%.
In the case of `COc1ccccc1-c1nnc(NC(=O)c2cccc(N3C(=O)CCC3=O)c2)o1`, the activation is reported as 33.9%.
For `Cc1nc2ccccc2nc(=O)c1NNc1ccc([N+](=O)[O-])cc1`, the activation was 47.2% (active).
For `Cc1cc(O)c(Sc2ccccc2)c(=O)o1`, the activation was 0.97%.
For `CCOc1cc(/C=N/NC(=O)c2cc(-c3ccccc3)nc3ccccc23)ccc1O`, the activation was 16.1%.
Compound `COc1ccc(/C=N/Nc2ccccc2C(=O)O)cc1` has an activation of 3.83%.
With `CCN1CCCC1CNC(=O)c1cc2c(=O)n(C)c3ccccc3c2n1C` (stereo unspecified) the activation was 3.13%.
With `N#C/C(=C1/CCCN1)c1ccccn1` the activation was 0.38%.
With `CCCNC(=O)COc1coc(CN2CCN(Cc3ccccc3)CC2)cc1=O` the activation was 1.71%.
`O=C(CSc1nnc(SCc2ccc(F)cc2)s1)Nc1ccc(C(=O)O)cc1` gave an activation of -0.59%.
With `COc1ccccc1/C=C/C1=NC(=C\N(C)C)/C(=O)O1` the activation was 57.2% (active).
In the case of `Cc1ccc2[nH]c(=O)c(CN(CC3COCCO3)C(=O)Nc3ccccc3C)cc2c1` (stereo unspecified), the activation is reported as 9.5%.
Work on `CC1=NNC(=O)C1CC(=O)N/N=C/c1ccncc1` (stereo unspecified) yielded an activation of -0.52%.
Compound `COc1cc(C)ccc1OCC(=O)OCC(=O)c1ccc[nH]1` has an activation of -3.4%.
With `CCC(CC)COC(=O)C1=C(C)NC(=O)NC1c1ccc([N+](=O)[O-])cc1` (stereo unspecified) the activation was -3.02%.
`Brc1cnc2ccccc2c1N1CCCCC1` showed an activation of -3.31%.
`CCc1nn(CC(=O)N2CCN(c3cc(C)ccc3C)CC2)c(=O)c2cc3occc3n12` gave an activation of 4.48%.
For `Cn1nc(-c2ccccc2)c2cc([N+](=O)[O-])ccc21`, the activation was 67.7% (active).
With `COc1cccc(OC)c1C(=O)Nc1ccc(N2CCCCC2)cc1` the activation was 79.6% (active).
`CCOC(=O)[C@H]1[C@H]2COc3ccccc3[C@@H]2N2C(=O)CN(Cc3ccccc3)C(=O)[C@@]12C` showed an activation of 0.71%.
Compound `CNC(=S)NNC(=O)c1oc2nc(-c3ccccc3)cc(-c3ccco3)c2c1N` has an activation of 15.9%.
`Cc1cc(NS(=O)(=O)c2ccc(NC(=S)NC(=O)c3ccc(F)cc3Cl)cc2)no1` gave an activation of 17.3%.
`O=C(Nc1sc2c(c1C(=O)O)CCC2)c1ccccc1F` gave an activation of 13.6%.
`COc1cc2[nH]c(=S)n(Cc3ccc(F)cc3)c(=O)c2cc1OC` was tested, and the activation was 0.4%.
Work on `COC(=O)c1ccc(NC(=O)Nc2ccc(C)cc2)cc1` yielded an activation of 1.57%.
`Cc1nc(Cl)cc(N/N=C/c2ccccc2)n1` gave an activation of 23.2%.
`CCCn1cc(S(=O)(=O)c2ccc(C)cc2)c(=O)c2cc(OCC)ccc21` gave an activation of -2.12%.
`S=c1[nH]nc(-c2cc(-c3ccccc3)n[nH]2)n1/N=C/c1c2ccccc2cc2ccccc12` was tested, and the activation was 63.2% (active).
`O=C(CN1C(=O)NC2(CCCCCC2)C1=O)Nc1ccc([N+](=O)[O-])cc1` gave an activation of -2.64%.
For `O=C(NCCCn1ccnc1)c1cc(-c2ccccc2)on1`, the activation was 168% (active).
`N#Cc1cc([N+](=O)[O-])ccc1NC(=O)COC(=O)c1cnccn1` showed an activation of 10.8%.
`O=C(COC(=O)c1ccc(O)cc1O)NNC(=O)c1cccs1` gave an activation of 0.36%.
With `O=C(Nc1ccc(N2C(=O)c3cccc4cccc(c34)C2=O)cc1)c1ccc(N2CCCCC2)c([N+](=O)[O-])c1` the activation was -0.89%.
`COC(=O)c1c(-c2cccs2)csc1NC(=O)CSc1ncnc2sc(C)c(C)c12` gave an activation of 6.7%.
Compound `COc1ccc(NC(=O)c2oc3ccc(S(=O)(=O)N4CCOCC4)cc3c2C)cc1` has an activation of 10.4%.
Work on `COc1ccc(CCNC(=O)c2nnc(CS(=O)(=O)c3ccccc3)o2)cc1OC` yielded an activation of -2.96%.
Work on `O=C(Nc1ccc(Cl)cc1)N1CCc2[nH]c3ccccc3c2C1` yielded an activation of 25.4%.
`CCNC(=S)N1CCN(S(=O)(=O)c2ccc(Cl)s2)CC1` showed an activation of -1.16%.
In the case of `CCn1c(NC(=O)c2nn(C)cc2Br)nc2ccccc21`, the activation is reported as 122% (active).
For `Cc1ccc(NC(=O)c2sc3nc(N)c(C#N)cc3c2N)cc1`, the activation was 115% (active).
In the case of `Cn1nnnc1SCC(=O)Nc1nc2ccccc2s1`, the activation is reported as 50.3% (active).
Work on `CCCn1c(=O)c(C(=O)Nc2cc(C)ccn2)c(O)c2ccccc21` yielded an activation of 7.05%.
For `CC1Cc2ccccc2N1C(=O)CSc1nnc(C2CC2)n1C` (stereo unspecified), the activation was 93% (active).
In the case of `COc1cc(NC(=O)COC(=O)c2cnc(C)cn2)c(C)cc1[N+](=O)[O-]`, the activation is reported as 49.4% (active).
For `CCCc1cc(=O)oc2c(C)c(OCC(=O)N3CCC(C(=O)O)CC3)ccc12`, the activation was 0.65%.
In the case of `Cc1ccc(Br)c(NS(=O)(=O)c2cccc(C(=O)N3CCNC(=O)C3)c2)c1`, the activation is reported as 1.33%.
For `Cc1ccc(/C=N/NC(=O)Cn2nc(C)c(Br)c2C)o1`, the activation was 2.15%.
`CCOC(=O)c1nnn(-c2nonc2-n2cccc2)c1CN1CCC(C(=O)OCC)CC1` showed an activation of 0.56%.
For `COc1cccc(NC(=S)N(CCc2c(C)[nH]c3ccccc23)Cc2ccco2)c1`, the activation was 12%.
`O=C(COc1ccccc1)Nc1ccc(C(=O)N2CCCC2)cc1` was tested, and the activation was -2.51%.
For `COc1ccc([N+](=O)[O-])cc1NC(=O)CC1SC(=Nc2cccc(C)c2C)N(/N=C(\C)c2ccc(C)cc2)C1=O` (stereo unspecified), the activation was 2.69%.
Work on `COCCN(Cc1cc2cc3c(cc2nc1Cl)OCO3)C(=O)c1cccc(C)c1` yielded an activation of 11.9%.
`O=C(CN1CCN(c2ccc(Cl)cc2)CC1)NCc1cccs1` was tested, and the activation was -1.24%.
`Cn1c(=O)c(Sc2ccc(Cl)cc2)c(O)c2ccccc21` showed an activation of 6.8%.
Compound `O=C(NNC(=O)c1ccc(Cl)nc1)c1ccc(Br)cc1` has an activation of -2.45%.
For `COc1ccccc1/C=N\Nc1cc(C)nc(-n2nc(C)cc2C)n1`, the activation was 70.2% (active).
Work on `CNS(=O)(=O)c1ccc(C(=O)NCC(=O)NCCc2ccc3c(c2)OCCO3)cc1` yielded an activation of -1.1%.
With `Nc1ccc2nn(-c3ccc(Cl)cc3)nc2c1` the activation was 109% (active).
In the case of `S=c1nc2ccccc2c2nc(-c3cccnc3)[nH]n12`, the activation is reported as 83.8% (active).
`COC(=O)c1ccccc1NC(=O)CSc1nnnn1C` showed an activation of 3.56%.
`COc1ccc2sc(-c3ccc(N(C)C)cc3)c(-c3ccc4cc[nH]c4c3)c2c1` was tested, and the activation was 22.1%.
`O=C(Nc1ccc(NC(=O)c2cccs2)cn1)c1ccco1` gave an activation of -2.71%.
With `C/C(=N\NC(=O)c1cccnc1)c1ccc(-n2ccnc2)cc1` the activation was 94.3% (active).
`COc1ccc(Br)cc1C(=O)NC(=S)Nc1cc(-c2nc3ccccc3[nH]2)ccc1C` was tested, and the activation was 36.6%.
With `CCOC(=O)CNC(=O)N1c2ccccc2Sc2ccccc21` the activation was -1.17%.
`O=C(Nc1ccc2c(c1)OCCO2)C1CCCN(c2ncccn2)C1` (stereo unspecified) showed an activation of 20.4%.
`O=C(N/N=C/c1c[nH]c2ccccc12)c1ccccc1O` showed an activation of 19%.
For `COc1cccc(OC)c1C(=O)Nc1c(C(=O)N2CCN(c3ccccn3)CC2)oc2ccccc12`, the activation was -3.46%.
Compound `COc1ccc(NC(=O)c2cnc(NS(=O)(=O)c3ccccc3)nc2)cc1` has an activation of -2.22%.
With `Cc1ccc(NC(=O)CSc2nnc(CNC(=O)c3ccccc3F)o2)cc1Cl` the activation was 26.2%.
`COc1ccccc1N(C)S(=O)(=O)c1ccc(Cl)c(C(=O)Nc2ccncc2)c1` was tested, and the activation was 17.1%.
With `Cc1cc(Nc2ccc(N3CCOCC3)cc2)c2cccc(C)c2n1` the activation was 8.99%.
With `COc1cccc(NC(=O)CSc2nnc(-c3cccnc3)o2)c1` the activation was 29.8%.
`Cc1ccc(S(=O)(=O)N(CC(=O)Nc2cccc([N+](=O)[O-])c2)Cc2ccc(Cl)cc2)cc1` was tested, and the activation was 6.55%.
In the case of `O=S1(=O)CC(NCc2ccccc2)C(Nc2ccc(Cl)cc2)C1` (stereo unspecified), the activation is reported as 0.94%.
Work on `Cn1nccc1NC(=O)Nc1ccc(OC(F)(F)F)cc1` yielded an activation of 3.12%.
In the case of `CC1CCc2sc3nc(N4CCN(CCO)CC4)n4ncnc4c3c2C1` (stereo unspecified), the activation is reported as 61.8% (active).
With `COc1ccc(C(=O)Nc2cccc(S(C)(=O)=O)c2)cc1` the activation was 67.2% (active).
Compound `O=C(C[C@@H]1C/C=C\CCC(=O)OC[C@@H]2CCCN2C1=O)NCCO` has an activation of 2.28%.
